Assay results as given in article PMC5540273 (PLoS ONE, 2017).

Tests used:
Conditions in all cases: concentration: 1 μM, replicates: in singlicate; n = 1
[1] = test system: TYK2(JH2domain-pseudokinase)
TYRO3 = test system: TYRO3
ULK1 = test system: ULK1
ULK2 = test system: ULK2
ULK3 = test system: ULK3
VEGFR2 = test system: T1, VEGFR2
T1 construct: gene KDR

VPS34 = test system: T2, VPS34
T2 construct: gene PIK3C3

VRK2 = test system: VRK2
WEE1 = test system: WEE1
WEE2 = test system: WEE2
WNK1 = test system: WNK1
WNK2 = test system: WNK2
WNK3 = test system: WNK3
WNK4 = test system: WNK4
YANK1 = test system: T3, YANK1
T3 construct: gene STK32A

YANK2 = test system: T4, YANK2
T4 construct: gene STK32B

YANK3 = test system: T5, YANK3
T5 construct: gene STK32C

YES = test system: T6, YES
T6 construct: gene YES1

YSK1 = test system: T7, YSK1
T7 construct: gene STK25

YSK4 = test system: T8, YSK4
T8 construct: gene MAP3K19
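Further: KINOMEscan kinase panel screen.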

| SMILES | %Inh [1] [%] | %Inh (TYRO3) [%] | %Inh (ULK1) [%] | %Inh (ULK2) [%] | %Inh (ULK3) [%] | %Inh (VEGFR2) [%] | %Inh (VPS34) [%] | %Inh (VRK2) [%] | %Inh (WEE1) [%] | %Inh (WEE2) [%] | %Inh (WNK1) [%] | %Inh (WNK2) [%] | %Inh (WNK3) [%] | %Inh (WNK4) [%] | %Inh (YANK1) [%] | %Inh (YANK2) [%] | %Inh (YANK3) [%] | %Inh (YES) [%] | %Inh (YSK1) [%] | %Inh (YSK4) [%] |
| --- | --- | --- | --- | --- | --- | --- | --- | --- | --- | --- | --- | --- | --- | --- | --- | --- | --- | --- | --- | --- |
| O=C(Nc1ccccc1F)NC1CCN(c2ccnc(Nc3ccc(F)cc3)n2)CC1 [GSK1379800] | 43 | 0 | 0 | 0 | 6 | 0 | 0 | 4 | 21 | 0 | 9 | 6 | 37 | 34 | 0 | 0 | 1 | 4 | 0 | 14 |
| CCS(=O)(=O)c1ccc(OC)c(Nc2nccc(-c3c(-c4cccc(NC(=O)c5c(F)cccc5F)c4)nn4ncccc34)n2)c1 [GSK326180] | 26 | 0 | 12 | 0 | 25 | 16 | 0 | 0 | 17 | 5 | 17 | 35 | 18 | 14 | 0 | 56 | 24 | 90.1 | 0 | 33 |
| COc1cccc(C(=O)Nc2cccc(Oc3ccc4nc(NC(=O)C5CC5)cn4n3)c2)c1 | 0 | 47 | 0 | 0 | 11 | 99.9 | 22 | 0 | 0 | 20 | 0 | 0 | 0 | 0 | 0 | 0 | 0 | 92.7 | 0 | 100 |
| COCCOCCOc1cc2ncc3c4ccc(C#N)cc4[nH]c3c2cc1OC | 41 | 8 | 79 | 99.4 | 65 | 0 | 0 | 9 | 3 | 15 | 0 | 0 | 0 | 0 | 0 | 0 | 0 | 13 | 0 | 93.7 |
| COc1cc(Nc2ncc3c(C)nc(-c4cc5ccccc5[nH]4)n3n2)cc(OC)c1OC [GW869516] | 82 | 32 | 48 | 51 | 20 | 0 | 0 | 0 | 36 | 85 | 0 | 0 | 0 | 0 | 0 | 0 | 0 | 47 | 0 | 0 |
| NCCCC(NC(=O)c1cc(Br)c(-c2ccnc3[nH]ccc23)s1)c1ccccc1.O=C(O)C(F)(F)F.O=C(O)C(F)(F)F (centres unmarked) [GSK1287544] | 6 | 0 | 54 | 0 | 13 | 3 | 28 | 0 | 2 | 4 | 30 | 0 | 11 | 8 | 0 | 0 | 0 | 0 | 0 | 95.2 |
| CC(=O)N1CCN(c2ccc(Nc3nccc(-c4sc(C(C)C)nc4-c4cccc(NS(=O)(=O)c5cccc(Cl)c5)c4)n3)cn2)CC1 [GSK1660437] | 0 | 40 | 37 | 4 | 62 | 26 | 0 | 0 | 0 | 0 | 2 | 11 | 0 | 0 | 3 | 77 | 0 | 92.4 | 0 | 9 |
| O=c1[nH]cc(-c2ccc(N3CCOCC3)cc2)c2sc(-c3cn[nH]c3)cc12 [GSK2276055] | 64 | 0 | 0 | 0 | 9 | 17 | 0 | 0 | 4 | 0 | 7 | 1 | 8 | 0 | 8 | 0 | 16 | 0 | 26 | 98.1 |
| Cl.Cl.NCC(NC(=O)c1cc(-c2ccccc2)c(-c2ccnc3[nH]ccc23)s1)c1ccccc1 (centres unmarked) [GSK1321561] | 2 | 0 | 8 | 0 | 9 | 0 | 6 | 0 | 17 | 0 | 5 | 100 | 3 | 5 | 48 | 35 | 1 | 41 | 0 | 73 |
| FC(F)(F)c1ccc(/C=C/c2cncnc2Nc2ccc3[nH]c(Cc4ccccc4)nc3c2)cc1 [GW709199] | 34 | 0 | 0 | 0 | 10 | 0 | 39 | 3 | 23 | 35 | 0 | 0 | 0 | 0 | 0 | 0 | 0 | 0 | 0 | 73 |
